Outcome data for 115 compounds are collected here from PubChem BioAssay AID618 (Sanford-Burnham Center for Chemical Genomics, 2007).

Out of some 87,000 compounds screened, about 540 (0.62%) were called active. The sample holds actives, similar compounds and a random draw of the others, so the mix is not that of the screen. How the calls were made is not given here. Measured potencies and affinities stand elsewhere.

The assay in a line: inhibitors of MT1-MMP promoter transcription, cell-based, luciferase reporter, luminescence (AID 618).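 Further: actives suppress MT1-MMP promoter-driven transcription so potencies describe inhibitors.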 The note with it: MT1-MMP promoter luciferase reporter cells.
Regarding `COc1ccc(C2C(C#N)=C(N)N3C(=C2C#N)Sc2ccccc23)cc1` (stereo not given), the outcome was inactive. As for `Cc1ccc(S(=O)(=O)N2CC3(C)CN(S(=O)(=O)c4ccc(C)cc4)CC(C)(C2)C3)cc1`, the result was inactive. Consider `c1ccc(-c2noc(-c3ccc4ccccc4c3)n2)cc1`, for which the outcome was active. On to `Cc1cc(C)nc(SCCn2c(N(C)Cc3ccccc3)nc3c2c(=O)n(C)c(=O)n3C)n1`, for which the outcome was inactive. For `Cc1ncsc1C(=O)Nc1nc2c(s1)CC(C)CC2` (stereo not given) the value was “inactive”; for `c1ccc(-c2cc(-c3nc(-c4ccccn4)no3)c3ccccc3n2)cc1`, “inactive”; for `Cc1ccc(Cn2c(Sc3nnc(C)s3)nc3c2c(=O)[nH]c(=O)n3C)cc1`, “inactive”. For `CC(=O)NC(C1C(=O)CC(C)(C)CC1=O)(C(F)(F)F)C(F)(F)F` the value was “inactive”; for `CC(=O)NCCOc1cccc(OCCNC(C)=O)c1`, “inactive”; for `Cc1cc(NC(=O)COC(=O)[C@H](Cc2c[nH]c3ccccc23)NC(=O)c2ccc(F)cc2)no1`, “inactive”. In the case of `Cc1cc(NC(=O)CS(=O)(=O)c2cn(Cc3ccc(F)cc3)c3ccccc23)no1`, the outcome was inactive.

`COc1ccc(-c2cc(C(F)(F)F)nc(S(C)(=O)=O)n2)cc1`: the compound was classed as inactive. For `Cn1c(=NC(=O)CN2C(=O)C3CC=CCC3C2=O)sc2ccccc21` (stereo not given) the value was “inactive”. For the compound `O=C(Nc1ccc(N2CCCCC2)cc1)c1cccnc1`, the outcome was inactive. As to `COc1ccc(CN2CC(C(=O)NCc3cccc(OC)c3)CC2=O)cc1` (stereo not given), the compound was classed as inactive.

For the compound `CCn1c(=O)c2c3c(sc2n(C)c1=O)CCC3`, the call was inactive. `Cc1cnc(C)c(N2CCC(C(=O)NC(C)c3cccs3)CC2)n1` (stereo not given): the compound was classed as inactive. For `COc1ccc(OC)c(S(=O)(=O)Nc2ccc(CC(=O)O)cc2)c1` the value was “inactive”; for `COc1ccc(CNc2nc3ccccc3n2CCN2CCOCC2)cc1`, “inactive”. For `Cc1ccc(-c2nc3cc(NS(=O)(=O)c4ccc(C)cc4)ccc3o2)cc1` the value was “inactive”; for `COc1ccc(NC(=O)c2cc(CN3C(=O)c4ccccc4C3=O)ccc2OC)cn1`, “inactive”. For `Cc1cc(C)c(S(=O)(=O)N2CCC(C(=O)NCc3ccco3)CC2)c(C)c1` the value was “inactive”; for `Oc1ccc(CN2CCc3ccccc3C2)c2cccnc12`, “inactive”; for `Cc1ccc(C)c(-c2nc3cc(N)ccc3o2)c1`, “inactive”.

As to `O=S(=O)(c1ccc(S(=O)(=O)N2CCCC2)cc1)N1CCCCCC1`, the compound was classed as inactive. For `CC1CCc2nc(NC(=O)Cc3cccs3)sc2C1` (stereo not given) the value was “inactive”. For `COc1ccccc1NC(=O)CSc1nnc(-c2ccc(C)cc2)o1` the value was “inactive”; for `Cc1cc(/C=N/n2cnnc2)c(C)n1-c1ccc(OCc2ccccc2F)cc1`, “inactive”. Regarding `O=Cc1ccccc1OCCOc1ccccc1C=O`, the call was inactive. For `CC(C)Oc1ccccc1C1CC(=O)Nc2cc3c(cc21)OCCO3` (stereo not given) the value was “inactive”; for `CCN(CC)S(=O)(=O)c1ccc(C2CNC(=O)C2)cc1` (stereo not given), “inactive”. With `CCCc1cc(C(=O)Nc2cc(OC)c(Cl)cc2OC)no1`, the compound was classed as inactive. For `CCOc1ccc(OCc2cccc(C(=O)N3CCOCC3)c2)cc1` the value was “active”; for `O=C1c2ccccc2C(=O)C1c1ccncc1`, “inactive”; for `COC(=O)[C@@H]1C[C@@H]2CC[C@@H](O)C[C@@H]2N1Cc1ccc(Cl)cc1`, “inactive”. For `COc1ccc(-c2cn3ccc4ccccc4c3n2)cc1` the value was “inactive”; for `CN1/C(=C\C(=O)COC(=O)CN2C(=O)C3CC=CCC3C2=O)C(C)(C)c2ccccc21` (stereo not given), “inactive”. As for `c1ccc(-c2noc(-c3ccccc3-c3ccccc3)n2)cc1`, the compound was called inactive. In the case of `CC(=O)Nc1ccc(C(=O)CSc2nnnn2C(C)C)cc1`, the compound was classed as inactive. For `O=C1c2ccccc2C(=O)N1CCOCCN1C(=O)c2ccccc2C1=O` the value was “inactive”; for `Cc1cccc(NC(=O)c2cnc3ccccn3c2=O)c1`, “inactive”.

As for `CC(C)n1nnnc1C(c1ccc(F)cc1)N1CCN(C2CCCC2)CC1` (stereo not given), the outcome was inactive. Turning to `CCOC(=O)c1ccccc1NC(=O)CN(c1ccccc1C)S(C)(=O)=O`, the compound was called inactive. For `Cc1cc(C)n2nc(S(=O)(=O)NC3CCCCC3)nc2n1` the value was “inactive”; for `O=C(/C=N/O)Nc1ccccc1C(=O)O`, “inactive”. Consider `COc1cc(C2C(C#N)=C(C)NC3=C2C(=O)CC(C)(C)C3)cc(OC)c1O` (stereo not given), for which the call was inactive. In the case of `COc1ccccc1N1CCN(c2ncnc3c2oc2ccccc23)CC1`, the call was inactive. For `CCOC(=O)CCc1c(C)n(CC)c2cc(-c3ccccc3OC)nn2c1=O` the value was “inactive”; for `O=C(NCc1cccnc1)C1CCN(S(=O)(=O)N2CCC3(CC2)OCCO3)CC1`, “inactive”. For `Cc1nc2c(ccc3nc(NC(=O)c4ccc5c(c4)OCCO5)sc32)s1` the value was “active”; for `CNC(=O)[C@@]1(C)C=C[C@@H](Cc2ccccc2)N1C(=O)OC`, “inactive”; for `COc1ccc(C(=O)/C=C/Nc2cccc(C)n2)cc1OC`, “inactive”. For the compound `COC(=O)c1ccccc1NC(=O)Cn1c(=O)oc2ccc(Cl)cc21`, the call was inactive. With `Nc1ccc2nc(-c3ccc(N)c(Cl)c3)[nH]c2c1`, the outcome was inactive. For `Cc1cc(NC(=O)c2ccc3c(c2)OCO3)no1` the value was “inactive”. For `COc1ccc(Cc2nnc3n2N=C(c2cc4ccccc4o2)CS3)cc1OC` the value was “inactive”; for `COc1ccc(OC)c(Nc2nc(N)nc(-c3cc4ccccc4o3)n2)c1`, “inactive”; for `CCOc1ccc(Br)cc1S(=O)(=O)Nc1ccccc1N1CCOCC1`, “inactive”. For `O=c1/c(=C/c2ccc(O)cc2)sc2n1CCCN=2` the value was “inactive”. Turning to `COc1ccc(C)cc1NC(=O)CSc1nnc(CC(=O)Nc2ccccc2C)n1C`, the compound was classed as inactive. For `CNc1cc(C)nc(-n2nc(C)cc2C)n1` the value was “inactive”; for `Cc1cc(C)n(-c2ccc(C(=O)OCc3nnc(-c4ccccc4)o3)cc2)n1`, “inactive”; for `Cc1ccc(CS(=O)(=O)CCC(=O)NCc2ccc3c(c2)OCO3)cc1`, “inactive”. For `N=c1cc(C2(O)CCCCC2)n2c(nc3ccccc32)s1` the value was “active”; for `COc1ccc(-c2noc(CCC(=O)O)n2)cc1`, “inactive”; for `COC(=O)c1nn(-c2c(C)n(C)n(-c3ccccc3)c2=O)cc1O`, “inactive”. For `Cc1ccc(CNC(=O)[C@H]2C[C@@H]2[C@H](NP(=O)(c2ccccc2)c2ccccc2)c2ccccc2)o1` the value was “inactive”; for `Cc1cccc(CCNC(=O)C2CCC(=O)N2Cc2ccc(F)cc2)c1` (stereo not given), “inactive”. In the case of `CC(C)(C)c1ccc(S(=O)(=O)NCc2ccc(C(=O)N3CCCC3)cc2)cc1`, the result was inactive. For `Cc1ccc(NC(=O)CS(=O)CC(=O)N(c2ccc(C)cc2)C(C)C(=O)NC2CCCCC2)cc1` (stereo not given), the compound was called inactive.

With `c1ccc(NC2=Nc3ccccc3CC2)cc1`, the compound was called inactive. For `CCOc1cccc(-c2nc3cc(C)ccc3o2)c1` the value was “inactive”. For `CCOC(=O)c1c(C)sc2c1N(C(=O)CCl)c1cc(Cl)ccc1S2` the value was “active”; for `Nc1ccc(-c2cnc(-c3ccc(N)cc3)nc2)cc1`, “inactive”.

Take `COc1cc(OC)cc(-c2cc3nc(C)c(CCC(=O)NC(C)CCc4ccco4)c(C)n3n2)c1` (stereo not given): the call was inactive. Take `Cc1nc2c(ccc3nc(NC(=O)c4ccc(S(=O)(=O)N(C)C)cc4)sc32)s1`: the outcome was inactive. For `CCOC(=O)C(NS(=O)(=O)c1ccc(Br)cc1)C(C)C` (stereo not given) the value was “inactive”; for `Nc1ccc(Oc2ccc([N+](=O)[O-])cc2[N+](=O)[O-])cc1`, “inactive”. For `Cc1nnc(SCc2cnc(-c3ccc(C(C)C)cc3)s2)n1C` the value was “active”.

Take `CCC(=O)Nc1cccc(-c2nc3ccccc3o2)c1`: the compound was called inactive.

For `Cc1nc(NC2=NCN(CCN3CCOCC3)CN2)nc2c(C)cccc12`, the outcome was inactive.

As for `Cc1ccc2c(c1)c1c3n2CCCNC3CCC1` (stereo not given), the outcome was inactive. For `CC(C)C(=O)N(Cc1cc2ccccc2[nH]c1=O)C(C)C` the value was “inactive”; for `CCc1nc(OCC(=O)c2ccccc2)c(C#N)c2c1COC(C)(C)C2`, “inactive”; for `CCc1c(-c2ccccc2)nc2nc(C)c(C)nn12`, “inactive”. For `Cn1c(SCC(=O)N2CCOCC2)nc(O)cc1=O` the value was “inactive”; for `O=S(=O)(c1ccc2c(c1)nc(COc1ccc(Cl)cc1)n2CC1CCCO1)N1CCOCC1` (stereo not given), “active”; for `COc1ccc(-c2cc(C(F)(F)F)n3nc(C(=O)N4CCCCC4)cc3n2)cc1OC`, “inactive”. Consider `CC(=O)N1CCn2c3c(c(=O)c4cc(C)ccc42)CCC31` (stereo not given), for which the outcome was inactive. For `Cc1ccc(Cl)cc1NC(=O)CCC(=O)Nc1cc(Cl)ccc1C` the value was “inactive”; for `CN(C)c1ccc(/C=c2\sc3n(c2=O)CCCN=3)cc1`, “active”; for `O=c1cc(O)c(-c2ccccc2Cl)c(Cl)[nH]1`, “inactive”. For `CCN(CCNC(=O)CC1Oc2ccccc2NC1=O)c1ccccc1` (stereo not given) the value was “inactive”; for `c1ccc(N2CCN(c3nc4cc5c(cc4s3)OCO5)CC2)cc1`, “inactive”; for `Cc1ccc(Nc2cc(C)nn2-c2nc(C)cc(C)n2)cc1`, “inactive”. For `Cc1cc(C(=O)NCCN2CCN(c3cccc(Cl)c3)CC2)n(-c2ccccc2)n1` the value was “active”; for `COc1cc(C(=O)N/N=C\c2ccccc2)c([N+](=O)[O-])c(OC)c1OC`, “inactive”. Turning to `CCOC(=O)C(N)CSC1CC(=O)N(c2ccc(C(=O)OC)cc2)C1=O` (stereo not given), the result was inactive. On to `COc1cc(C2C(C#N)=C(N)Oc3cc(O)ccc32)cc2c1OCO2` (stereo not given), for which the outcome was inactive. For `Cc1cc2c(c(=O)n1Cc1ccccn1)C(C(C)C)C(C#N)=C(N)O2` (stereo not given) the value was “inactive”. For `COc1cc(C2c3c(oc4cc(C)c(C)cc4c3=O)C(=O)N2c2cc(C)ccn2)ccc1O` (stereo not given) the value was “inactive”; for `CCn1ncc(Br)c1C(=O)Nc1ccc(F)cc1F`, “inactive”; for `O=C(Nc1ccc2c(c1)OCCO2)c1cccnc1`, “inactive”. For `Oc1cccc2ccc(Nc3ccccn3)nc12` the value was “active”.

As to `COc1ccccc1NC(=S)NNC(=O)c1ccccc1`, the compound was classed as inactive. As to `COc1ccccc1NC(=O)CC1C(=O)NCCN1C(=O)Nc1ccc(Cl)c(Cl)c1` (stereo not given), the compound was classed as inactive. Consider `CCn1c(=NC(=O)CN2C(=O)CCC2=O)sc2c(C)cc(C)cc21`, for which the compound was called inactive. `CNc1nnc(-c2cccc(N(C)C)c2)s1`: the compound was called inactive. For `COc1cc(OC)cc(-n2nnnc2SCC(=O)N2CCCC2)c1` the value was “inactive”. For `CCOC(=O)N1CCC(NC(=O)C2CCN(S(=O)(=O)N3CCC(C)CC3)CC2)CC1` the value was “inactive”. For `O=C(CSc1nc2ccccc2s1)CSc1nc2ccccc2s1` the value was “inactive”; for `O=C(CSc1nc2ccccc2[nH]1)Nc1cc(C(F)(F)F)ccc1N1CCOCC1`, “inactive”. On to `Cc1c(N/C=C/C(=O)c2ccc(Cl)cc2)c(=O)n(-c2ccccc2)n1C`, for which the compound was classed as inactive. On to `Cc1ccc(C(=O)NNS(=O)(=O)c2ccccc2[N+](=O)[O-])cc1`, for which the compound was called inactive. `COCCNC(=O)C(c1cccs1)N(CCc1ccccc1)C(=O)Cn1nnc2ccccc21` (stereo not given): the call was inactive.
